Data taken from PubChem BioAssay AID2551 (National Center for Advancing Translational Sciences (NCATS), 2010).
The whole screen tested about 310,000 compounds, of which about 17,000 (5.5%) were called active. Another 11% or so got no clear call; they are omitted. The call rests on the fitted dose curve; in most records, active means well fitted inhibition curve with a large enough effect; inconclusive means small, poorly fitted or top-dose-only effect, or effect the other way; inactive means no such curve, though single readings can be large or run the other way. Many of the other results were omitted from the sample, so actives are more common in it than they were.

target: Nuclear receptor ROR-gamma (Mus musculus) (UniProt P51450); assay: qHTS for inhibitors of ROR gamma transcriptional activity; conditions: Drosophila S2 Gal4-RORgamma UAS-luciferase reporter, 20 h; series mostly up to 53.6 µM; further: nearly all actives have a fitted effect of over 60% in size
Sequence (P51450 whole entry, looked up, the tested form may be a part): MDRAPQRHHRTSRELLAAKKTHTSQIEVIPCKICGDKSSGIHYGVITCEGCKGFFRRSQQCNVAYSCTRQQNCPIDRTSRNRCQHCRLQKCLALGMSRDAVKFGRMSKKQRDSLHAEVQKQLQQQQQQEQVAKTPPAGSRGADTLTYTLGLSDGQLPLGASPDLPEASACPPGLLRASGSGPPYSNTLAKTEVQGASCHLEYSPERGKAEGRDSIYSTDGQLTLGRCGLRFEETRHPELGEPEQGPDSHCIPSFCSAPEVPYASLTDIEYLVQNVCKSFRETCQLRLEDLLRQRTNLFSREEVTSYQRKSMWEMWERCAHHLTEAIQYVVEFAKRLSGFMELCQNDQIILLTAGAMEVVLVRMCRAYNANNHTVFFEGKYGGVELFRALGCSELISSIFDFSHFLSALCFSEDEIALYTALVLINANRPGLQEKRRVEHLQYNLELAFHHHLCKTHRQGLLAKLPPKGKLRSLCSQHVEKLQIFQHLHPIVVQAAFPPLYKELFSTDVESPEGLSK
Outline: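 ROR gamma transcriptional activity was tracked as Gal4-UAS luciferase output in stably transfected Drosophila Schneider cells, with compound added 1 hr before 700 uM copper sulfate induction and a 20 hr ambient-temperature incubation.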
On the % scale 0 is the no-effect control and ±100 the full control effect; potency means the concentration at half of the fitted maximal effect.

Potency, inactive:
O=C(O)c1c(NC(=O)N2CCCC2)sc2c1CCCC2
COc1ccc(/C=C/c2c(-c3cccc(C)c3)oc3ccc(-c4ccc5c(c4)OCO5)cc23)cc1
O=C(O)CCC(=O)NCc1ccc2[nH]c3c(c2c1)CCCC3
COc1ccc(OCC(=O)Nc2ccc(N3CCC(C)CC3)cc2)cc1
N[C@@H](Cc1ccccc1)C(=O)N1CCC(C(=O)NCC(=O)Nc2ccc(F)cc2)CC1
COc1ccc(NC(=O)CCn2ccnc2)c(OC)c1
O=C(CCN1C(=O)C2C3CCC(C3)C2C1=O)Nc1ccc(Cl)cc1Cl (stereo not drawn)
O=C(CCc1nnc2ccc(NCc3ccco3)nn12)Nc1cc(F)ccc1F
N#CCC(=O)NC1CCC(CC2CCC(NC(=O)CC#N)CC2)CC1 (stereo not drawn)
COc1ccc(C2=NS(=O)(=O)N(C)C(C(=O)N(C)Cc3ccccc3)=C2)cc1
CCCNC(=O)CCc1c(C)nc2c(c(C)nn2-c2ccc(C)cc2)c1C
COC(=O)c1ccc(NC(=O)c2cc(Cl)ccc2OC)cc1
CCN1CCCC1CNC(=O)c1cc2cc(OC)c(OC)cc2[nH]1 (stereo not drawn)
CCn1c(SCC(=O)Nc2nc3ccc(OC)cc3s2)nnc1-c1ccoc1C
CC(=O)c1cccc(NC(=S)N2CCCC2)c1
COc1ccc2nc(NC(=O)NC3CCCCC3)sc2c1
COc1ccc(C)cc1S(=O)(=O)Nc1cccc(Cl)c1Cl
COc1ccc(/C=C2\NC(=O)[C@@H]3Cc4ccccc4CN3C2=O)cc1
CC(/C=C/c1ccccc1)=N\NC(=O)C1CC1(C)c1ccccc1 (stereo not drawn)
CS(=O)(=O)Nc1cccc(C2=NN(C(=O)c3cccc(F)c3)C(c3cccs3)C2)c1 (stereo not drawn)
COc1ccc(CN2C(=O)C(C)S/C2=N/N=C/c2ccco2)cc1 (stereo not drawn)
O=C(Nc1ccnc(-c2ccncc2)n1)c1cccs1
COc1ccc(S(=O)(=O)NCC(=O)NC2CC2)cc1OC
C[N+](C)(C)CCNC(=O)c1cc[n+](Cc2ccccc2)c(/C=N/O)c1
COc1cccc(N(CC(=O)NCc2ccccc2)C(=O)CCC(=O)Nc2nccs2)c1
Cc1cccc(-c2c(NC(=O)c3ccco3)oc3ccc(Cl)cc3c2=O)c1
COC(=O)c1ccc(/C=N/NC(=O)C(=O)N2CCCCCC2)cc1
N#Cc1cc([N+](=O)[O-])ccc1Oc1cccc(/C=N/NC(=O)c2ccc(Cl)cc2)c1
COCCNC(=O)C1CCN(C(=O)C2CC(=O)N(c3ccc(C)cc3)C2)CC1 (stereo not drawn)
Cc1ccc(NC(=O)c2cccnc2C(=O)Nc2ccc(C)cc2)cc1
Cc1cccc(C(=O)NNC(=O)c2cccc([N+](=O)[O-])c2)c1
O=S(=O)(c1ccccc1)N(Cc1cccc(F)c1)c1ccccc1
CN(Cc1nc2ccccc2c(=O)[nH]1)Cc1cc(=O)oc2ccc3ccccc3c12
CCN1C(=NCCc2cccnc2)N[C@@H](c2ccccc2)C(C(=O)OC)=C1C
CN(Cc1ccccc1)C(=O)CCc1ccccc1
Cc1cc(=O)[nH]c(=S)[nH]1
CCOC(=O)Cn1c(O)c(N=NC(=O)CNC(=O)Cc2ccccc2)c2ccccc21
CCn1cc(S(=O)(=O)c2cccc(C)c2)c(=O)c2cc(F)c(N3CCN(C)CC3)cc21
Cc1ccc(S(=O)(=O)N/N=C(\c2ccccc2)C2CC2)cc1
Brc1ccccc1CN1CCC(Cc2ccccc2)CC1
O=C(NCc1cccc(CNC(=O)Nc2cccc(O)c2)c1)Nc1cccc(O)c1
Clc1ccc(-c2nnc(-c3ccccc3)nc2N2CCSCC2)cc1
CCn1c(C)c(C)c2cc(C(=O)N3CCN(c4cccc(C)c4C)CC3)ccc21
COc1cc(/C=C/CO)cc(OC)c1O[C@@H]1O[C@H](CO)[C@@H](O)[C@H](O)[C@H]1O
O=C(CCN1C(=O)[C@@H]2Cc3ccccc3CN2C1=O)NCCc1ccccc1
COc1cccc(CNC(=O)c2cccnc2Sc2ccc(Cl)cc2)c1
CCCCSc1nnc(-c2ccc(NC(=O)CC)cc2)n1C
CCOc1c(CNCc2ccc(C(=O)O)cc2)cccc1OC
CCN(c1cccc(C)c1)S(=O)(=O)c1ccc(-c2coc(C)n2)cc1
Cc1ccn2c(c1)nc(=O)c1cc(S(=O)(=O)N3CCC(C)CC3)ccc12
COc1ccc(C(=O)NC(C)CCc2ccccc2)c(OC)c1 (stereo not drawn)
COc1ccc(N2CCN(Cc3nnc(-c4ccccc4)o3)CC2)cc1
c1csc(-c2nc(-c3ccncc3)no2)c1
COc1ccccc1C(=O)NNC(=O)c1ccc(NC(=O)c2ccccc2)cc1
CC(C)c1nnc(NC(=O)COC(=O)/C=C/c2ccc([N+](=O)[O-])cc2)s1
CCOc1ccc2c(c1)c(=O)c(S(=O)(=O)c1ccc(C)cc1)cn2CC
COc1ccc(C(=O)C2CCCN(S(=O)(=O)c3cccc(C)c3)C2)c(C)c1 (stereo not drawn)
O=C(CCCCCNC(=O)c1ccccc1)N/N=C/c1ccccc1
CCC1=Nc2cc(C(=O)NCCCN3CCOCC3)ccc2Sc2ccc(Br)cc21
O=C(CN1CCN(c2ccc(F)cc2)CC1)Nc1ccccc1
Cc1cccc([C@@H]2[C@@H]3C(=O)N(C)C(=O)[C@@H]3[C@@H]3C(=O)Nc4ccccc4C(=O)N23)c1
COc1ccc(N2CCC(N3CCN(C)C(CCO)C3)CC2)cc1 (stereo not drawn)
C=CCn1c(=O)c(C(=O)Nc2ncccc2O)c(O)c2ccccc21
COc1cccc(/C=N/NC(=O)c2cccc([N+](=O)[O-])c2)c1OS(=O)(=O)c1ccc(C)cc1
CCCOC(=O)Nc1sc2c(c1C(=O)OCC)CCC2
O=C(Nc1cccnc1Cl)c1cc(-c2ccccc2O)on1
Cc1ccccc1NC(=S)N(CCCN1CCOCC1)Cc1cccs1
O=C(NCc1ccccc1)C1CCN(C(=O)Cc2ccccc2)CC1
O=C(NCCc1ccccc1)c1ccc(OCCOc2ccccc2)cc1
C=CCNC(=O)CSc1nc2scc(-c3ccco3)c2c(=O)n1CC=C
CCN(C(=O)Cc1c(C(=O)O)n(CC)c2ccccc12)c1ccccc1C
Cc1cc(N/N=C/c2ccccc2F)c2ccccc2n1
O=C1CCCc2c1nc(-c1cccc(Cl)c1)n2O
O=C(N/N=C/c1ccccn1)c1ccc(S(=O)(=O)N2CCCCCC2)cc1
CN(C(=O)CCNC(=O)Cn1ccc2ccccc2c1=O)c1ccc(Br)cc1
CCCCNC(=O)CN1C(=O)NC(Cc2ccccc2)(Cc2ccccc2)C1=O
CCCCC(C(=O)OCC(=O)c1ccc(OC)cc1)N1C(=O)c2ccccc2C1=O (stereo not drawn)
COc1ccccc1N(C)C(=O)c1cc(S(=O)(=O)N2CCc3ccccc32)cn1C
O=C(c1ccc(Cl)c(S(=O)(=O)N2CCCCC2)c1)N1CCCCCC1
COc1cc(OC)c(OC)cc1CN1CCN(C(=O)c2cccc3ccccc23)CC1
Clc1ccccc1-c1cc(NCCN2CCOCC2)ncn1

Potency, active:
COc1ccc(C(=O)NC(=S)NNC(=O)CCc2ccccc2)cc1 4.47 µM
Cc1ccccc1-n1nnc2c(=O)oc3ccccc3c21 7.94 µM
O=C(Nc1ccc(Cl)cn1)c1ccc2c(c1)OCCO2 8.91 µM
O=C(N/N=C/c1ccccc1O)C1CCCC1 0.158 µM
Cc1n[nH]c(=O)nc1N/N=C/c1cccs1 5.01 µM
Oc1ccc(Br)cc1C=Nc1ccc2[nH]ncc2c1 11.2 µM
COCCCn1c(Cc2csc(Nc3cccc(Cl)c3)n2)nnc1SCC(=O)OC1CCCCC1 11.2 µM
CCOc1ccccc1Oc1cn[nH]c1-c1ccc(OC)cc1O 8.91 µM
COc1cc(NC(=S)N2CCCC(C)C2)c(OC)cc1Cl (stereo not drawn) 12.6 µM
CCCC(=O)Nc1nnc(-c2ccccc2)o1 7.94 µM
COc1ccccc1-c1nnc(NC(=O)c2ccc3ncsc3c2)o1 0.501 µM
COc1ccc(Cl)cc1C(=O)NNC(=S)NC1CCCC1 11.2 µM
CCCn1c(NC(=O)C23CC4CC(CC(O)(C4)C2)C3)nc2ccccc21 0.708 µM
CC(C)C(=O)NC(=S)Nc1ccccc1F 7.08 µM
c1ccc2sc(NN=C3CCCC3)nc2c1 7.94 µM
C[C@H]1[C@H]2c3nc4ccccc4n3C[C@H]1ON2C1CCCCC1 11.2 µM
CCN1CN(Cc2ccccc2)CNC1=S 12.6 µM
COc1ccc(Cc2nnc(N/N=C/c3ccccc3O)[nH]c2=O)cc1OC 3.98 µM
C/C(=N\NC(=S)NC1CCCCC1)c1ccc(C)o1 0.631 µM
CCNC(=S)N(CCc1c(C)[nH]c2ccc(C)cc12)Cc1ccco1 11.2 µM
Cc1cccc(NC(=S)NC(=O)c2ccc(Br)o2)c1 2.82 µM
C/C(=N\NC(=O)c1ccc(C)cc1)C1C(=O)c2ccccc2C1=O 0.891 µM
CCOC(=O)C1=C(c2ccc(OC)cc2)C(=O)c2ccccc2C1=O 6.31 µM

Activity change, negative = inhibition, inactive:
CC(=O)OC(C(=O)NC1CCCCC1)c1ccccc1 (stereo not drawn) -6.92% [at 10 µM]
Cc1cc(C(F)(F)F)n2ncc(-c3ccccc3)c2n1 -12.2% [at 0.365 µM]
CCOc1cc(C)c(S(=O)(=O)NCc2ccccn2)cc1C -29.6% [at 1.91 µM]
Cc1[nH]c2ccccc2c1/C=N\NC(=O)Cn1nnc(-c2ccccc2)n1 7.95% [at 10 µM]
